Structures are written as SMILES. Activity calls are given as the source filed them.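 Rule for the calls: active = compounds whose dose series gives a full or clear partial fitted curve of increased nuclear translocation; inconclusive = weak partial curve or effect only at the top dose; inactive = no dose-dependent translocation response.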

The source of these data is PubChem BioAssay (NCATS).
Potency is the fitted concentration of half-maximal effect.

Chain of Glucocorticoid receptor (Homo sapiens) (P04150 whole entry, looked up): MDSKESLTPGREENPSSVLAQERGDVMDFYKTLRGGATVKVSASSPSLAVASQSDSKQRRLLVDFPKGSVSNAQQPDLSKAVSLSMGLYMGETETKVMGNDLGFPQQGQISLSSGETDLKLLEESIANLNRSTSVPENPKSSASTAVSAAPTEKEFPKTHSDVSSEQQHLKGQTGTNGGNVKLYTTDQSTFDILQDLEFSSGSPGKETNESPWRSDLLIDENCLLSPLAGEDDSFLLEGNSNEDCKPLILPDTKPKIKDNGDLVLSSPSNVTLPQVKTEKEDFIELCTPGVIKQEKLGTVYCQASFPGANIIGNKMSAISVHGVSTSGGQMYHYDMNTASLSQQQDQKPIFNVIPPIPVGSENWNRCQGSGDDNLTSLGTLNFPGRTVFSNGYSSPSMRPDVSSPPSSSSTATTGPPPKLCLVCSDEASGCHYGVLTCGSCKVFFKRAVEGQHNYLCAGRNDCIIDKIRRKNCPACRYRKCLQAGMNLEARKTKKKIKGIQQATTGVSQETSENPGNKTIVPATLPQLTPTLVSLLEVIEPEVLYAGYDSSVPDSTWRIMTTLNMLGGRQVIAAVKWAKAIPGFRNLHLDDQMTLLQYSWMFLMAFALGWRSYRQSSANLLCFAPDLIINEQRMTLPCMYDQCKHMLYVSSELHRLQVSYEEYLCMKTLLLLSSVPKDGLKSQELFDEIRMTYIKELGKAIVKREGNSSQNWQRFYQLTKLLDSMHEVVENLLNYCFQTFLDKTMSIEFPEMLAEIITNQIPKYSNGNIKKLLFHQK

This assay has as its target Glucocorticoid receptor (Homo sapiens) (UniProt P04150). The assay is described as follows: GR-GFP Redistribution (AID 450). As to conditions: U2OS GR-GFP nuclear translocation, laser cytometry, 2 h.
With `COc1cccc(Cn2c(=O)c(-c3cccs3)nc3cnc(N4CCN(C)CC4)nc32)c1`, the Potency is > 9.22 µM (inactive).

Turning to `Cn1c(=O)c(-c2ccc(Cl)cc2)nc2cnc(Oc3ccccc3)nc21`, the Potency was > 9.22 µM (inactive).

As for `CCNc1ncc2nc(-c3ccccc3)c(=O)n(-c3ccc(OC)cc3)c2n1`, the Potency was > 9.22 µM (inactive).

As for `COCCn1c(=O)c(-c2ccc(OC)cc2)nc2cnc(Oc3cccc(Cl)c3)nc21`, the Potency was > 9.22 µM (inactive).

Consider `COc1ccc(-c2nc3cnc(N4CCN(C)CC4)nc3n(CCC#N)c2=O)cc1`, for which the Potency is > 9.22 µM (inactive).

For the compound `COc1ccc(CNc2nc(-c3ccccc3CN(C)C)nc3ccccc23)c(OC)c1`, the Potency is > 46 µM (inactive).

For `Cn1c(=O)cnc2cnc(Nc3ccccc3)nc21`, the Potency was > 9.22 µM (inactive).

Take `O=c1c(-c2cccs2)nc2cnc(Oc3ccccc3)nc2n1-c1ccccc1`: the Potency was > 9.22 µM (inactive).

Regarding `COc1ccccc1CNc1cc(-c2cccc(NS(C)(=O)=O)c2)ncn1`, the Potency was > 46 µM (inactive).

In the case of `COc1ccc(-n2c(=O)c(-c3ccc(Cl)cc3)nc3cnc(N4CCOCC4)nc32)cc1`, the Potency is > 9.22 µM (inactive).

In the case of `Cn1c(=O)c(-c2ccccc2)nc2cnc(Oc3ccccc3)nc21`, the Potency is > 9.22 µM (inactive).

As for `COc1ccc(Oc2ncc3nc(-c4cccs4)c(=O)n(Cc4cccc(OC)c4)c3n2)cc1`, the Potency is > 9.22 µM (inactive).

Consider `COc1ncc2nc(C)c(=O)n(CCC#N)c2n1`, for which the Potency was > 9.22 µM (inactive).

Turning to `CCNc1ncc2nc(-c3ccc(Cl)cc3)c(=O)n(C3CC3)c2n1`, the Potency is > 9.22 µM (inactive).

As to `Cc1cccc(CNc2cc(-c3ccc(N(C)C)cc3)ncn2)c1`, the Potency is > 46 µM (inactive).
